Our source for the growth inhibition, inhibition and outcome values is PubChem BioAssay.

The term inhibition denotes the relative decrease from the control value, in per cent.

Experiment [1] can be described thus: antimalarial activity against Dd2 strain (AID 2302;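 active means growth inhibition above 50% at the single 2 µM test dose, taken to imply half-maximal potency below 2 µM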;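 further: 0% = DMSO untreated growth and 100% = chloroquine plus artemisinin killed control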). To be noted: P. falciparum Dd2 in RBCs, LDH growth readout, 72 h; at 2 µM; stronger effect = higher value.
A short description of experiment [2]: HepG2 cytotoxicity, primary screen, cytotoxicity control for P. falciparum antimalarial project, cell-based, ATP luminescence (AID 2303;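 active means inhibition above 50%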;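 further: 0% = DMSO wells and 100% = digitonin-killed cells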). To be noted: HepG2 viability, 24-48 h, at 10 µM, stronger effect = higher value.
Experiment [3] concerns the target L-lactate dehydrogenase (Plasmodium falciparum (isolate CDC / Honduras)) (UniProt Q27743). Briefly: PfLDH activity inhibition – cell lysate, 3D7 strain, counter-screen for P. falciparum growth inhibition project (AID 2304).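 Further: 0% = vehicle and 100% = reference inhibitor.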 To be noted: P. falciparum 3D7 crude extract, LDH APAD/NBT absorbance; at 2 µM; stronger effect = higher value.
A short description of experiment [4]: inhibition of 3D7 malaria parasite growth – strain 3D7 (AID 2306).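 Further: 0% = DMSO wells and 100% = chloroquine plus artemisinin control wells.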 To be noted: P. falciparum 3D7 erythrocytic growth, LDH absorbance, 72 h; at 2 µM; stronger effect = higher value.
In experiment [5] the target is Calcium-dependent protein kinase 1 (Plasmodium falciparum (isolate 3D7)) (UniProt P62344). The experiment is described as follows: PfCDPK1 kinase inhibitors, biochemical, TCAMS library (AID 1159585; cut-off not given, nearly all actives have IC50 up to about 0.98 µM;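 further: inhibitors leave more ATP so luminescence rises with inhibition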). To be noted: recombinant PfCDPK1, Kinase-Glo ATP depletion luminescence.
Chain of Calcium-dependent protein kinase 1 (Plasmodium falciparum (isolate 3D7)) (P62344 whole entry, looked up): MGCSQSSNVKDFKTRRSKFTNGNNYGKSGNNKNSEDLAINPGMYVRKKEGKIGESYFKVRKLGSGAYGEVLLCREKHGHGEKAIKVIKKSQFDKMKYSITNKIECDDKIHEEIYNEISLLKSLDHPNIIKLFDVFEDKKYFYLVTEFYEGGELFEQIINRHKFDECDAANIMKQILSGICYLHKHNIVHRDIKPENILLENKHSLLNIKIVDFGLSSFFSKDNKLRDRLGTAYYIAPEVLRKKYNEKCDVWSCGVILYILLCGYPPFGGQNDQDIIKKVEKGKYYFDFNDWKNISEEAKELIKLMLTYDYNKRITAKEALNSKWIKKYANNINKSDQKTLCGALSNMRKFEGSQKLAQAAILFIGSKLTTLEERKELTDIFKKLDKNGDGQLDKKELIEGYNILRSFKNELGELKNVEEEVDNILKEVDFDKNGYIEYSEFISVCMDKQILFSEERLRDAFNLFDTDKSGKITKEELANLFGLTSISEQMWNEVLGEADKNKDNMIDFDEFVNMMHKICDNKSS
Experiment [6] addresses Plasmodium falciparum protein kinase 6 (PK6, PF3D7_1337100) (UniProt Q8IDW1). Briefly: PfPK6 kinase inhibitors, biochemical, TCAMS library (AID 1159586). To be noted: recombinant PfPK6, Kinase-Glo ATP depletion luminescence. In general terms: In Kinase-Glo more light means more ATP remaining.
Experiment [7] addresses Protein kinase 7 (PK7), Plasmodium falciparum 3D7 (PF3D7_0213400) (UniProt Q7YTF7). Briefly: inhibition of Plasmodium PK7 catalytic activity – biochemical, TCAMS antimalarial set, Kinase-Glo luminescence (AID 1159587). To be noted: recombinant PfPK7, Kinase-Glo ATP depletion luminescence.
The target in experiment [8] is Calcium-dependent protein kinase 4 (Plasmodium falciparum (isolate 3D7)) (UniProt Q8IBS5). The experiment is described as follows: PfCDPK4 kinase inhibitors, biochemical, TCAMS library (AID 1159588; cut-off not given, nearly all actives have IC50 up to about 0.91 µM). To be noted: recombinant PfCDPK4, Kinase-Glo ATP depletion luminescence.
Chain of Calcium-dependent protein kinase 4 (Plasmodium falciparum (isolate 3D7)) (Q8IBS5 whole entry, looked up): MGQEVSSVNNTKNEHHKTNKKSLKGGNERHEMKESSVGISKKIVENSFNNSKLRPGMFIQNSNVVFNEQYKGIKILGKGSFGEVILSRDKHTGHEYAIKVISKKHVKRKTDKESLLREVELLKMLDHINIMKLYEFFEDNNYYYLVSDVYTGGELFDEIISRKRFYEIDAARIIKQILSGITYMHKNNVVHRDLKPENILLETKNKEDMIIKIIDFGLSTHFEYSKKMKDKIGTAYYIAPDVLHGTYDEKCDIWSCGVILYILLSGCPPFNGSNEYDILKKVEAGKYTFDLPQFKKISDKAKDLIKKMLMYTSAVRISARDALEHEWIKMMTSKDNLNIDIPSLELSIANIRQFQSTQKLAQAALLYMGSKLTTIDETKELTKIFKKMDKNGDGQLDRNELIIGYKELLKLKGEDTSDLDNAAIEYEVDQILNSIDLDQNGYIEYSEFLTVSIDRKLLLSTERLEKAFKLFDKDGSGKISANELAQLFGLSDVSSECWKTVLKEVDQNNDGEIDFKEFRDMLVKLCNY

The structures appear in SMILES notation. “And” between values parts separate entries of the source, which are not always exact repeats. Equal values may be shown once. For some assays here: Results with a measured potency or affinity are listed apart. The source holds several records for some structures; these can differ, active in one and inactive in another. The source made the active and inactive calls. Unless noted, how the calls were made is not given here.

Chain of L-lactate dehydrogenase (Plasmodium falciparum (isolate CDC / Honduras)) (Q27743 whole entry, looked up): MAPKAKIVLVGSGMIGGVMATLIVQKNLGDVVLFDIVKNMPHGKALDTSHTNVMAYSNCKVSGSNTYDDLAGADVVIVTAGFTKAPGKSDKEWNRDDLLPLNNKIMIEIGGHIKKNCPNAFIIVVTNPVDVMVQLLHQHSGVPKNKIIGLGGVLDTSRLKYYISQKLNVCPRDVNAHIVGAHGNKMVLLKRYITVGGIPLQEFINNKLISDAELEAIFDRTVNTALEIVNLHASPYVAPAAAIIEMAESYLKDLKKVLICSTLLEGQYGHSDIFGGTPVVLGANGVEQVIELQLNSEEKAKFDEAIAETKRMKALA
Chain of Plasmodium falciparum protein kinase 6 (PK6, PF3D7_1337100) (Q8IDW1 1-305): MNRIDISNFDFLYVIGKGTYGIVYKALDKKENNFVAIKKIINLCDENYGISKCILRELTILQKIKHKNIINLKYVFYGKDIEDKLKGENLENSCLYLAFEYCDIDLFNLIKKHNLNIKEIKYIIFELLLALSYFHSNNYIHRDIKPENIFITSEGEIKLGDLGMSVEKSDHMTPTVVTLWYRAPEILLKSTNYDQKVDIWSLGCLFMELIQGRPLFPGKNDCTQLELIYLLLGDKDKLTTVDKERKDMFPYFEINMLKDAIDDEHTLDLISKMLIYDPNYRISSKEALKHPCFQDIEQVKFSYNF
Chain of Protein kinase 7 (PK7), Plasmodium falciparum 3D7 (PF3D7_0213400) (Q7YTF7 1-343): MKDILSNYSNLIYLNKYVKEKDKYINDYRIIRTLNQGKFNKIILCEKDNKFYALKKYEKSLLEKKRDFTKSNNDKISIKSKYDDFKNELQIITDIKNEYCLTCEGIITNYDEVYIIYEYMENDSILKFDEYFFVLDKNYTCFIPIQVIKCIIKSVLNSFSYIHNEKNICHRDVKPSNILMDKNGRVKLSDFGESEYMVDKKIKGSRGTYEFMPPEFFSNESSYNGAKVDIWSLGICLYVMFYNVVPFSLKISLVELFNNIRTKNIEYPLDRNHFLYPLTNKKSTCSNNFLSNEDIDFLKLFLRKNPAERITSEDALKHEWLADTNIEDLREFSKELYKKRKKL

Take `CC(C)CNCc1cccc(-c2cccc(CN(C(=O)Nc3ccccc3)C3CCN(Cc4ccccc4)CC3)c2)c1`: the growth inhibition is 89% (active) in experiment [1] and 102% (active) in experiment [4]. The inhibition in experiment [2] is 31% (inactive); in experiment [3], 3% (inactive). Besides, the outcome in experiment [5], in experiment [6], in experiment [7] and in experiment [8] was inactive.
Turning to `O=C(/C=C/c1ccc(Cl)c(Cl)c1)NC1CCC(CN2CCC(c3c[nH]c4cc(C(F)(F)F)ccc34)CC2)CC1` (configuration not stated), the growth inhibition in experiment [1] was 38% (inactive) and 85% (active); in experiment [4], 98% (active) and 102% (active). In addition, the inhibition in experiment [2] is 11% (inactive) and 40% (inactive); in experiment [3], 1% (inactive) and 6% (inactive). For the same compound, the outcome in experiment [5], in experiment [6], in experiment [7] and in experiment [8] was inactive.
As to `CC(=O)Nc1ccc(OCCN(CC(F)(F)F)c2ccc(C#N)cc2C(F)(F)F)cc1`, the growth inhibition was 83% (active) in experiment [1] and 81% (active) in experiment [4]. Besides, the inhibition is -1% (inactive) in experiment [2] and 1% (inactive) in experiment [3]. In addition, the result in experiment [5], in experiment [6], in experiment [7] and in experiment [8] was inactive.
As to `CC(=O)Nc1ccc2[nH]cc(C3CCN(CC4CCC(NC(=O)/C=C/c5ccc(Cl)c(Cl)c5)CC4)CC3)c2c1` (configuration not stated), the growth inhibition in experiment [1] was 99% (active) and 59% (active); in experiment [4], 90% (active) and 100% (active). The inhibition in experiment [2] was 18% (inactive) and 10% (inactive); in experiment [3] it was 2% (inactive) and 6% (inactive). For the same compound, the result in experiment [5], in experiment [6], in experiment [7] and in experiment [8] was inactive.
Regarding `COC(=O)c1ccc(CC(C)NCC(O)c2ccccc2Cl)cc1` (configuration not stated), the growth inhibition in experiment [1] was 55% (active); in experiment [4], 94% (active). The inhibition in experiment [2] and in experiment [3] was 1% (inactive) each time. The outcome in experiment [5], in experiment [6], in experiment [7] and in experiment [8] was inactive.
Consider `Cc1ccc(CC(C)NC[C@H](O)c2cccc(Cl)c2)cc1` (some centres not stated), for which the results for the growth inhibition in experiment [1] and in experiment [4] were 47% (inactive) and 96% (active), respectively. In addition, the inhibition in experiment [2] is 15% (inactive); in experiment [3], -3% (inactive). The result in experiment [5], in experiment [6], in experiment [7] and in experiment [8] was inactive.
Turning to `CN(C(=O)OCc1ccccc1)C1CCC(CCN2CCC3(CC2)C(=O)NCN3c2cccc(C(F)(F)F)c2)(c2ccccc2)CC1` (configuration not stated), the growth inhibition is 72% (active) in experiment [1] and 80% (active) in experiment [4]. Further, the figures for the inhibition in experiment [2] and in experiment [3] were 19% (inactive) and -2% (inactive), respectively. For the same compound, the outcome in experiment [5], in experiment [6], in experiment [7] and in experiment [8] was inactive.
For `NC(=NCCCCCCN=C(N)/N=C(\N)c1ccc(Cl)cc1)/N=C(\N)c1ccc(Cl)cc1`, the growth inhibition in experiment [1] is 99% (active); in experiment [4], 98% (active). For the same compound, the inhibition was 10% (inactive) in experiment [2] and -9% (inactive) in experiment [3]. Also, the outcome in experiment [5], in experiment [6], in experiment [7] and in experiment [8] was inactive.
Take `CC[C@@]1(O)C(=O)OCc2c1cc1n(c2=O)Cc2c-1nc1cc3c(cc1c2CN1CCOCC1)OCO3`: the growth inhibition in experiment [1] is 80% (active); in experiment [4] it was 89% (active). Also, the values for the inhibition in experiment [2] and in experiment [3] were 81% (active) and 4% (inactive), respectively. The outcome in experiment [5], in experiment [6], in experiment [7] and in experiment [8] was inactive.
Take `CS(=O)(=O)Nc1ccc2[nH]cc(C3CCN(CC4CCC(NC(=O)/C=C/c5ccccc5Cl)CC4)CC3)c2c1` (configuration not stated): the growth inhibition was 7% (inactive) in experiment [1] and 96% (active) in experiment [4]. For the same compound, the results for the inhibition in experiment [2] and in experiment [3] were 12% (inactive) and 2% (inactive), respectively. For the same compound, the result in experiment [5], in experiment [6], in experiment [7] and in experiment [8] was inactive.
With `CC[C@H]1CN2CC[C@@H]1C[C@H]2[C@H](O)c1cc(-c2ccccc2)nc2ccc(O)cc12`, the growth inhibition in experiment [1] and in experiment [4] was 99% (active) in each case. Also, the inhibition in experiment [2] is 14% (inactive); in experiment [3], -2% (inactive). Besides, the outcome in experiment [5], in experiment [6], in experiment [7] and in experiment [8] was inactive.
As to `CC(=O)N(Cc1cccc(-c2cccc(CNCCc3ccccc3)c2)c1)C1CCN(Cc2ccccc2)CC1`, the growth inhibition in experiment [1] was 57% (active); in experiment [4], 100% (active). The inhibition in experiment [2] is 22% (inactive); in experiment [3], -3% (inactive). Moreover, the outcome in experiment [5], in experiment [6], in experiment [7] and in experiment [8] was inactive.
Take `CCCCCC(C)C(C)c1cc(O)c2c(c1)O[C@@]1(C(C)C)CC(O)[C@H](C)[C@@H]2C1` (some centres not stated): the growth inhibition in experiment [1] is 87% (active); in experiment [4] it was 93% (active). Also, the inhibition in experiment [2] is 1% (inactive); in experiment [3], -3% (inactive). The result in experiment [5], in experiment [6], in experiment [7] and in experiment [8] was inactive.
For the compound `Cc1[nH]c2ccccc2c1C1=CCN(CCCCC2(C)C(=O)Nc3cccc(F)c32)CC1` (configuration not stated), the growth inhibition in experiment [1] is 90% (active); in experiment [4], 95% (active). Also, the inhibition in experiment [2] is 9% (inactive); in experiment [3], -4% (inactive). In addition, the result in experiment [5], in experiment [6], in experiment [7] and in experiment [8] was inactive.
For the compound `O=C(Nc1ccc(Oc2ccccc2)cc1)NC1CCC(CN2CCC(c3c[nH]c4ccccc34)CC2)CC1` (configuration not stated), the figures for the growth inhibition in experiment [1] and in experiment [4] were 97% (active) and 101% (active), respectively. Besides, the inhibition is 55% (active) in experiment [2] and 4% (inactive) in experiment [3]. In addition, the outcome in experiment [5], in experiment [6], in experiment [7] and in experiment [8] was inactive.
With `CN(C)CCC(=O)c1ccccc1`, the results for the growth inhibition in experiment [1] and in experiment [4] were 5% (inactive) and 100% (active), respectively. The inhibition is 11% (inactive) in experiment [2] and -6% (inactive) in experiment [3]. The result in experiment [5], in experiment [6], in experiment [7] and in experiment [8] was inactive.
Take `CCOC(C(=O)OCC1CCCN(C)C1)(c1ccccc1)c1ccccc1` (configuration not stated): the growth inhibition in experiment [1] was 3% (inactive); in experiment [4] it was 98% (active). Moreover, the values for the inhibition in experiment [2] and in experiment [3] were 13% (inactive) and 0% (inactive), respectively. The outcome in experiment [5], in experiment [6], in experiment [7] and in experiment [8] was inactive.
With `CC(=O)Nc1ccc(CN2CCC(N(C)c3cc(NC(=O)c4cccc(F)c4)ccn3)CC2)cc1`, the growth inhibition in experiment [1] is -1% (inactive); in experiment [4] it was 85% (active). Further, the inhibition in experiment [2] is 4% (inactive); in experiment [3], 2% (inactive). Also, the result in experiment [5], in experiment [6], in experiment [7] and in experiment [8] was inactive.
For the compound `O=C(NCc1ccc(S(=O)(=O)N2CCC(CN3CCC(c4c[nH]c5ccccc45)CC3)CC2)s1)c1ccccc1`, the growth inhibition in experiment [1] is 21% (inactive); in experiment [4] it was 92% (active). In addition, the inhibition in experiment [2] was 32% (inactive); in experiment [3] it was 5% (inactive). Further, the result in experiment [5], in experiment [6], in experiment [7] and in experiment [8] was inactive.
